Results as given in PubChem BioAssay (EPA / NIEHS).
The source made the active and inactive calls. Rule for the calls: active = hit-call score of the fitted dose curve at least 0.9, where 1 is the maximum; inactive = score below 0.9.

These compounds were tested on Cyclin Dependent Kinase Inhibitor 1A (CDKN1A), CDKN1A (gene 1026) (assay: LTEA_HepaRG_CDKN1A: Life Technologies and Expression Analysis (LTEA) Assay for Cyclin Dependent Kinase Inhibitor 1A (CDKN1A) using HepaRG (AID 2283450)). Details: mRNA level, 48 h; actives raise or lower the signal.
Procedure: LTEA_HepaRG is a cell based, multiplexed-readout assay that uses HepaRG, a human liver cell line, with measurements taken at 48 hours after chemical dosing on a 96-well plate.LTEA_HepaRG_CDKN1A is one of 102 assay component(s) measured in the LTEA HepaRG cell culture assay. It is a marker of Cell proliferation, survival, death.Data from the assay component LTEA_HepaRG_CDKN1A was analyzed into 1 endpoint. This assay endpoint, LTEA_HepaRG_CDKN1A, was analyzed with bidirectional fitting relative to DMSO as the negative control and baseline of activity. Using a type of inducible reporter, measures of mRNA induction for gain or loss-of-signal activity can be used to understand regulation of transcription factor activity. To generalize the intended target to other relatable targets, this assay endpoint is annotated to the cell cycle intended target family, where the subfamily is Cell proliferation, survival, death.
A total of 1060 chemcials from the ToxCast library were tested in eight-point concentration-response experiments. Cell culture and cytotoxicity assays were conducted at Thermo Fisher Scientific's Custom Services facility (Madison, WI). A single lot of human HepaRG cells (Thermo Fisher Scientific, Frederick, MD) was used for the cell culture experiments. 96-well format collagen type I coated plates of human HepaRG cells were prepared using established methods. Briefly, cryopreserved HepaRG cells were thawed, plated at a density of approximately 100,000 cells/well in HepaRG Thaw, Plate, and General Purpose media (HPRG770, Thermo Fisher Scientific), and incubated for 48 hours. 0.5% DMSO was selected as vehicle control to balance the requisite need of DMSO in HepaRG cultures to maintain differentiation (for example, baseline metabolism, proportions of hepatocytes vs. cholangiocytes), while enabling further hepatic receptor pathway activation (for example, PXR and CAR) in response to chemical exposure. 48 hours after plating, the culture medium was replaced with HepaRG Serum-Free Incudtion Media. Cells were exposed to each test chemical in duplicate and maintained in CO2 incubators for another 48 hours. Chemical plates were thawed to room temperature and 200x concentrations of treatment groups were prepared. 8-point conentration-reponse curves were made with the highest exposure at 100 uM, followed by half-log dilutions, all in 0.5% DMSO. Each test plate contained variouse controls, induction positive controls (1mM phenobarbital), cytotoxicity positive controls ([…] aflatoxin B1), vehicle controls (0.5% DMSO), and total lysis controls (0.5% DMSO). Cell morphology images were taken using an Essen IncuCyte FLR automated microscope, with six 96-well plates imaged in about 24 minutes. Images were captured and exported and JPEG files. Spent culture media was transfered to black-well plates for the LDH assay, and remaining media was sorted at -80 C for later use. Cells were treated with RLT buffer and frozen until shipped for gene expression analysis. Total RNA was isolated from the cell suspension in 75 uL of Buffer RLT (Qiagen, Germantown, MD 20874) by Quintiles/Expression Analysis (Durham, NC) using a custom isolation procedure. Total RNA from each plate well was transferred to a preamplification plate. Fluidigm's 96.96 Dynamic ArrayTM (Fluidigm, Amsterdam, the Netherlands) technology was used for gene expression analyses by quantitative reverse transcription polymerase chain reaction (qRT-PCR, performed by Quintiles/Expression Analysis, Durham, NC)89. Standard TaqManTM Assays (Applied Biosystems/ThermoFisher Scientific, Foster City, CA) were used to assess the expression of 93 genes selected based on their selectivity and sensitivity to important hepatic receptors known to be modulated by environmental chemicals; importance in human hepatocyte functionality; and hepatotoxicity. […]

| Structure (SMILES) | outcome | AC50 |
| --- | --- | --- |
| CCSC(=O)N1CCCCCC1 | inactive |  |
| C=CCOC(=O)C(C)(C)OC(=O)c1cc(-n2c(=O)cc(C(F)(F)F)n(C)c2=O)ccc1Cl | inactive |  |
| C=C(C)CN(CC)c1c([N+](=O)[O-])cc(C(F)(F)F)cc1[N+](=O)[O-] | inactive |  |
| Clc1nc(Cl)nc(Nc2ccccc2Cl)n1 | inactive |  |
| CC(C)N1C(=O)N(c2ccccc2)CSC1=NC(C)(C)C |  | 85.2 µM (active) |
| Cc1cc(C)nc(Nc2ccccc2)n1 | inactive |  |
| CC(C)Nc1nc(Cl)nc(NC(C)C)n1 | inactive |  |
| CS(=O)(=O)c1cc(C(F)(F)F)ccc1C(=O)c1cnoc1C1CC1 | inactive |  |
| CCOc1nc(F)cc2nc(S(=O)(=O)Nc3c(Cl)cccc3Cl)nn12 | inactive |  |
| Cc1c(COC(=O)[C@@H]2[C@H](/C=C(\Cl)C(F)(F)F)C2(C)C)cccc1-c1ccccc1 | inactive |  |
| COC(=O)c1c(C(F)F)nc(C(F)(F)F)c(C2=NCCS2)c1CC(C)C | inactive |  |
| CCCC(=NOCC)C1=C(O)CC(CC(C)SCC)CC1=O (stereo not given) | inactive |  |
| COCC(=O)N(c1c(C)cccc1C)C(C)C(=O)OC (stereo not given) | inactive |  |
| Cc1nc(N(C)C)nc(OC(=O)N(C)C)c1C | inactive |  |
| O=C(Nc1ccccc1-c1ccc(Cl)cc1)c1cccnc1Cl | inactive |  |
| CNC(=O)N(C)c1nnc(C(C)(C)C)s1 | inactive |  |
| CCCCC(O)(Cn1cncn1)c1ccc(Cl)cc1Cl (stereo not given) |  | 35.4 µM (active) |
| CC(C)Oc1cccc(NC(=O)c2ccccc2C(F)(F)F)c1 | inactive |  |
| Nc1c(Cl)c(Cl)nc(C(=O)O)c1Cl | inactive |  |
| CC1(C)CON(Cc2ccccc2Cl)C1=O | inactive |  |

| Structure (SMILES) | outcome | AC50 |
| --- | --- | --- |
| CCOC(=O)C(C)OC(=O)c1cc(Oc2ccc(C(F)(F)F)cc2Cl)ccc1[N+](=O)[O-] (stereo not given) | inactive |  |
| CCNP(=S)(OC)O/C(C)=C/C(=O)OC(C)C (stereo not given) | inactive |  |
| CCCN(CC)CC1COC2(CCC(C(C)(C)C)CC2)O1 (stereo not given) | inactive |  |
| CSC(=O)c1c(C(F)F)nc(C(F)(F)F)c(C(=O)SC)c1CC(C)C | inactive |  |
| CC1(C)C(C(=O)OC(C#N)c2cccc(Oc3ccccc3)c2)C1(C)C (stereo not given) | inactive |  |
| O=C1C2CC=CCC2C(=O)N1SC(Cl)(Cl)Cl (stereo not given) | inactive |  |
| Cn1c(-c2ccccc2)cc(-c2ccccc2)[n+]1C |  | 50 µM (active) |
| COC(=O)NS(=O)(=O)c1ccc(N)cc1 | inactive |  |
| CC1(C)C(C=C(Cl)Cl)C1C(=O)OC(C#N)c1cccc(Oc2ccccc2)c1 (stereo not given) | inactive |  |
| CC(C)N1C(=O)c2ccccc2NS1(=O)=O | inactive |  |
| CCOc1nc(C(Cl)(Cl)Cl)ns1 | inactive |  |
| CCOP(=O)(OCC)Oc1nc(Cl)c(Cl)cc1Cl | inactive |  |
| COCC(C)N(C(=O)CCl)c1c(C)csc1C (stereo not given) | inactive |  |
| CN/C(=N\[N+](=O)[O-])NCc1cnc(Cl)s1 | inactive |  |
| CS(=O)(=O)c1ccc(C(=O)C2C(=O)CCCC2=O)c([N+](=O)[O-])c1 | inactive |  |
| COP(=S)(OC)SCn1nnc2ccccc2c1=O | inactive |  |
| Nc1cnn(-c2ccccc2)c(=O)c1Cl | inactive |  |
| COP(=O)(OC)O/C(C)=C/C(=O)N(C)C | inactive |  |
| OC(c1ccc(Cl)cc1)(c1ccc(Cl)cc1)C(Cl)(Cl)Cl |  | 83.7 µM (active) |
| CC1(C)CCC(=Cc2ccc(Cl)cc2)C1(O)Cn1cncn1 (stereo not given) | inactive |  |
